# Measurements: PubChem BioAssay (NCI)
# Values joined by “and” are separate entries in the source; they are usually repeats but may differ in a detail not shown here. Equal entries are not always repeated. Compounds without any hit were thinned out: in the full panel of roughly 79,000, 15% have a hit. Some compounds were tested as several samples or in several runs, with calls that do not always agree. Active and inactive are the calls of the source. No stated cut-off is given here; in the data, active means growth inhibition above about 70%; inactive means the rest.
# Assay: NCI Yeast Anticancer Drug Screen. Data for the mlh1 rad18 strain (AID 175)
# Conditions: S. cerevisiae mlh1 rad18 strain growth inhibition; at 5.0 µM (retest, dose inferred, filed as 0.5); stronger effect = higher value
# Procedure, shortened: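 Inhibition values reflect reduced growth of mutant yeast versus vehicle-treated controls following compound exposure; the mutations affect DNA damage repair.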
row,SMILES,growth inhibition
1,O=c1[nH]cnc2[nH]cc(CN3CCCCC3)c12,3% (inactive)
2,NCCBr,4% (inactive)
3,CSc1ncc(COP(=S)(OCc2cnc(SC)nc2N)OCc2cnc(SC)nc2N)c(N)n1,-1% (inactive)
4,O=[N+]([O-])c1ccc(O)c(Cl)c1,-5% (inactive)
5,CCN(CC)CC(=O)c1ccc2c(ccc3ccccc32)c1,43% (inactive)
6,Cc1ccc([C@H]2N[C@@H]2c2ccccn2)cc1,-5% (inactive)
7,CCC1(C2=CCCCC2)C(=O)NC(=S)NC1=O,0% (inactive)
8,Cn1cnc(C(=N)[Se])c1N,78% (active)
9,CCOC(=O)NC(=S)[S][Sb]([S]C(=S)NC(=O)OCC)[S]c1nc2ccc(N=Nc3ccc(NS(=O)(=O)c4ccc(NC(=O)C(N5CC5)(N5CC5)N5CC5)cc4)cc3)cc2s1,80% (active)
10,COc1ccccc1/C=C(/C)[N+](=O)[O-],34% (inactive) and -4% (inactive)
11,O=c1oc2ccccc2c(O)c1C(c1ccc(OCc2ccccc2)cc1)c1c(O)c2ccccc2oc1=O,7% (inactive)
12,COc1cc(N(CCCl)CCCl)ccc1C=Nc1cccc(Cl)c1,17% (inactive)
13,O=[N+]([O-])c1cc2c([N+](=O)[O-])cccc2o1,74% (active)
14,ClCCN(CCCl)c1ccc(C2N(Cc3ccc(N(CCCl)CCCl)cc3Cl)CCCN2Cc2ccc(N(CCCl)CCCl)cc2Cl)cc1,9% (inactive)
15,CCN(Cc1ccccc1)CC(O)c1ccc(Cl)c(Cl)c1 (stereo not drawn),-1% (inactive)
16,FC1(F)C(Cl)=[C]([Hg][C]2=C(Cl)C(F)(F)C(F)(F)C(F)(F)C2(F)F)C(F)(F)C(F)(F)C1(F)F,57% (inactive)
17,CCn1c(O)c(C(=O)NC(C)c2ccc([N+](=O)[O-])cc2)c(=O)n(CC)c1=S (stereo not drawn),35% (inactive)
18,CC(=O)[O][Hg][c]1ccccc1N,22% (inactive)
19,CCC[CH2][Sn]1([CH2]CCC)[O]Cc2nc(C)ccc2[O]1,40% (inactive)
20,CCCCCCCCCCCCC(=O)[O][Hg][c]1ccccc1,99% (active)

row,SMILES,growth inhibition
1,CN(C)CC1CC2C3CC=C4CC(O)CCC4(C)C3CCC2(C)C1=O (stereo not drawn),-12% (inactive)
2,CC(=O)O.CC(=O)[O-].CC(=O)[O-].[Co+3].[NH-]CC[NH-].[NH-]CC[NH-],-7% (inactive)
3,Nc1nc(CCl)cs1,-2% (inactive)
4,CC1=CCC2(C)C3CCC4(C)C(O)CCC4C3CCC2(C)C1 (stereo not drawn),-10% (inactive)
5,CC1CCC2(NC1)OC1CC3C4CC=C5CC(O)CCC5(C)C4CCC3(C)C1C2C (stereo not drawn),77% (active) and 4% (inactive)
6,CCN1CCC(O)(c2ccc(Cl)c(Cl)c2)C(C(=O)c2ccc(Cl)c(Cl)c2)C1 (stereo not drawn),54% (inactive)
7,O=C(c1ccccc1)c1c(CC(O)c2ccccn2)n(C(=O)c2ccccc2)c2ccccc12 (stereo not drawn),2% (inactive)
8,CC(O[Si](c1ccccc1)(c1ccccc1)C(C)(C)C)[C@H](NC(=O)OC(C)(C)C)C(=O)O (stereo partly drawn),1% (inactive)
9,CC(C)=CC1CC(C)C2(CCC3(C)CC4C(C(=O)CC4(C)O)/C(C=O)=C\CC32)O1 (stereo not drawn),99% (active)
10,CC(=O)O[C@H]1C[C@@H]2OC3C=C(C)CCC3(C)[C@@]1(C)[C@@]21CO1 (stereo partly drawn),99% (active)
11,O=C1NC(=O)C([N+](=O)[O-])C(=O)N1,10% (inactive)
12,N#C[S-].[Nd+3].c1ccc(-c2ccccn2)nc1.c1ccc(-c2ccccn2)nc1.c1ccc(-c2ccccn2)nc1,51% (inactive)
13,CC(=O)Nc1ccccc1[As](O[As](c1ccccc1)c1ccccc1NC(C)=O)c1ccccc1 (stereo not drawn),53% (inactive)
14,Oc1cccc[c]1[Hg][Cl],99% (active)
15,Nc1nc(N)c(-c2ccc(Cl)c(Cl)c2)c(CCc2ccc(CNC(=O)Nc3ccc(S(=O)(=O)F)cc3)cc2)n1,4% (inactive)
16,C1CC[N-]CC1.CC(=N\O)/C(C)=N/O.CC(=N\O)/C(C)=N/O.OC1[CH-]CCCC1.[Co+2],17% (inactive)
17,CC(=O)OC1C2(CC3N4C(=O)C5(CO)SSC4(CC31O)C(=O)N5C)OC(C)C(C)(C)C2=O (stereo not drawn),83% (active)
18,C[C@H]1C/C=C/[C@H]2[C@@H]3O[C@]3(C)[C@@H](C)[C@H]3[C@H](Cc4ccccc4)NC(=O)[C@]32OC(=O)O/C=C/[C@@](C)(O)C1=O,17% (inactive)
19,C1CC[N-]CC1.[Cl][Au]([Cl])[Cl],34% (inactive)

# Same assay, conditions: S. cerevisiae mlh1 rad18 strain growth inhibition; at 50.0 µM (retest, dose inferred, filed as 5.0); stronger effect = higher value
row,SMILES,growth inhibition
1,O=c1[nH]cnc2[nH]cc(CN3CCCCC3)c12,8% (inactive)
2,NCCBr,-2% (inactive)
3,CSc1ncc(COP(=S)(OCc2cnc(SC)nc2N)OCc2cnc(SC)nc2N)c(N)n1,9% (inactive)
4,O=[N+]([O-])c1ccc(O)c(Cl)c1,53% (inactive)
5,CCN(CC)CC(=O)c1ccc2c(ccc3ccccc32)c1,99% (active)
6,Cc1ccc([C@H]2N[C@@H]2c2ccccn2)cc1,-10% (inactive)
7,CCC1(C2=CCCCC2)C(=O)NC(=S)NC1=O,79% (active)
8,Cn1cnc(C(=N)[Se])c1N,94% (active)
9,CCOC(=O)NC(=S)[S][Sb]([S]C(=S)NC(=O)OCC)[S]c1nc2ccc(N=Nc3ccc(NS(=O)(=O)c4ccc(NC(=O)C(N5CC5)(N5CC5)N5CC5)cc4)cc3)cc2s1,99% (active)
10,COc1ccccc1/C=C(/C)[N+](=O)[O-],99% (active)
11,O=c1oc2ccccc2c(O)c1C(c1ccc(OCc2ccccc2)cc1)c1c(O)c2ccccc2oc1=O,23% (inactive)
12,COc1cc(N(CCCl)CCCl)ccc1C=Nc1cccc(Cl)c1,87% (active)
13,O=[N+]([O-])c1cc2c([N+](=O)[O-])cccc2o1,99% (active)
14,ClCCN(CCCl)c1ccc(C2N(Cc3ccc(N(CCCl)CCCl)cc3Cl)CCCN2Cc2ccc(N(CCCl)CCCl)cc2Cl)cc1,99% (active)
15,CCN(Cc1ccccc1)CC(O)c1ccc(Cl)c(Cl)c1 (stereo not drawn),99% (active)
16,FC1(F)C(Cl)=[C]([Hg][C]2=C(Cl)C(F)(F)C(F)(F)C(F)(F)C2(F)F)C(F)(F)C(F)(F)C1(F)F,99% (active)
17,CCn1c(O)c(C(=O)NC(C)c2ccc([N+](=O)[O-])cc2)c(=O)n(CC)c1=S (stereo not drawn),92% (active)
18,CC(=O)[O][Hg][c]1ccccc1N,35% (inactive)
19,CCC[CH2][Sn]1([CH2]CCC)[O]Cc2nc(C)ccc2[O]1,96% (active)
20,CCCCCCCCCCCCC(=O)[O][Hg][c]1ccccc1,99% (active)

row,SMILES,growth inhibition
1,CN(C)CC1CC2C3CC=C4CC(O)CCC4(C)C3CCC2(C)C1=O (stereo not drawn),91% (active)
2,CC(=O)O.CC(=O)[O-].CC(=O)[O-].[Co+3].[NH-]CC[NH-].[NH-]CC[NH-],97% (active)
3,Nc1nc(CCl)cs1,-6% (inactive)
4,CC1=CCC2(C)C3CCC4(C)C(O)CCC4C3CCC2(C)C1 (stereo not drawn),96% (active)
5,CC1CCC2(NC1)OC1CC3C4CC=C5CC(O)CCC5(C)C4CCC3(C)C1C2C (stereo not drawn),98% (active) and 99% (active)
6,CCN1CCC(O)(c2ccc(Cl)c(Cl)c2)C(C(=O)c2ccc(Cl)c(Cl)c2)C1 (stereo not drawn),99% (active)
7,O=C(c1ccccc1)c1c(CC(O)c2ccccn2)n(C(=O)c2ccccc2)c2ccccc12 (stereo not drawn),86% (active)
8,CC(O[Si](c1ccccc1)(c1ccccc1)C(C)(C)C)[C@H](NC(=O)OC(C)(C)C)C(=O)O (stereo partly drawn),68% (inactive)
9,CC(C)=CC1CC(C)C2(CCC3(C)CC4C(C(=O)CC4(C)O)/C(C=O)=C\CC32)O1 (stereo not drawn),100% (active)
10,CC(=O)O[C@H]1C[C@@H]2OC3C=C(C)CCC3(C)[C@@]1(C)[C@@]21CO1 (stereo partly drawn),99% (active)
11,O=C1NC(=O)C([N+](=O)[O-])C(=O)N1,16% (inactive)
12,N#C[S-].[Nd+3].c1ccc(-c2ccccn2)nc1.c1ccc(-c2ccccn2)nc1.c1ccc(-c2ccccn2)nc1,99% (active)
13,CC(=O)Nc1ccccc1[As](O[As](c1ccccc1)c1ccccc1NC(C)=O)c1ccccc1 (stereo not drawn),99% (active)
14,Oc1cccc[c]1[Hg][Cl],99% (active)
15,Nc1nc(N)c(-c2ccc(Cl)c(Cl)c2)c(CCc2ccc(CNC(=O)Nc3ccc(S(=O)(=O)F)cc3)cc2)n1,82% (active)
16,C1CC[N-]CC1.CC(=N\O)/C(C)=N/O.CC(=N\O)/C(C)=N/O.OC1[CH-]CCCC1.[Co+2],35% (inactive)
17,CC(=O)OC1C2(CC3N4C(=O)C5(CO)SSC4(CC31O)C(=O)N5C)OC(C)C(C)(C)C2=O (stereo not drawn),99% (active)
18,C[C@H]1C/C=C/[C@H]2[C@@H]3O[C@]3(C)[C@@H](C)[C@H]3[C@H](Cc4ccccc4)NC(=O)[C@]32OC(=O)O/C=C/[C@@](C)(O)C1=O,46% (inactive)
19,C1CC[N-]CC1.[Cl][Au]([Cl])[Cl],94% (active)
